# Data taken from PubChem BioAssay AID1985 (Southern Research Specialized Biocontainment Screening …, 2009).
# The campaign covered roughly 2,300 compounds. About 1,000 (43%) were called active. How the calls were made is not given here. So high a share suggests a set chosen from earlier hits. The list shows a part of the results. Entries with a potency or affinity are not part of this list.
# Assay: PhoP regulon inhibitor project modified counter assay, GFP fluorescence readout, dose response (AID 1985)
# Conditions: S. Typhi, 4 h; series mostly up to 150 µM
row,Compound,outcome
1,c1csc(-n2nc3ccccc3n2)c1,inactive
2,CC1Cc2ccccc2N1C(=O)CN1C(=O)C(=O)N(Cc2ccccc2)C1=O (stereo not drawn),inactive
3,CC(C)(C)SCCNC(=O)c1ccccc1,inactive
4,CCOc1ccc(-c2c[n+]3c(n2-c2ccccc2)CCCCC3)cc1,inactive
5,COCCCNc1c2c(nc3nnnn13)CCCC2,inactive
6,CC(C)(C)c1ccc(OCCNC(=S)Nc2ccccc2)cc1,inactive
7,C#CCOC(=O)c1ccccc1C(=O)OCC#C,inactive
8,O=C(NCCCNc1ccnc2cc(Cl)ccc12)c1ccccc1F,inactive
9,C=CCNc1nc(-c2ccccc2)nc(-n2ccnc2)n1,inactive
10,CC(Sc1nc2ccccc2o1)C(=O)O (stereo not drawn),inactive
11,O=C(CSc1nc2ccccc2o1)c1cc2ccccc2oc1=O,inactive
12,CN(CCO)CC(O)Cn1cnc2c1c(=O)n(C)c(=O)n2C (stereo not drawn) (tested in a mixture with another compound),inactive
13,Cc1ccc(N2CC(C(=O)OCc3ccccc3F)CC2=O)cc1 (stereo not drawn),inactive
14,Cc1cc2oc(=O)cc(CN3CCN(C/C=C/c4ccccc4)CC3)c2cc1O,inactive
15,O=C(O)/C=C/c1cn(-c2ccccc2)nc1-c1cc2ccccc2oc1=O,inactive
16,Oc1c(Br)cc(Br)cc1Oc1ccc(Br)cc1Br,inactive
17,Oc1c(Br)cc(Br)cc1C=Nc1cccc2ncccc12,inactive
18,Cc1cccc(N/N=C/c2ccc(O)c(O)c2O)c1,inactive
19,Cc1cc(C)nc(NS(=O)(=O)c2ccc(N3C(=O)C4CC=C(Cl)CC4C3=O)cc2)n1 (stereo not drawn),inactive
20,Cc1cc(C)cc(NC(=O)C(Sc2nnc(C)c(=O)[nH]2)c2ccccc2)c1 (stereo not drawn),inactive
21,Cc1c(C)n(C)c2ccc(C(=O)NCc3cccs3)cc12,inactive
22,Cc1cccc2cc(C(c3nnnn3Cc3ccccc3)N3CCN(C)CC3)c(=O)[nH]c12 (stereo not drawn),inactive
23,CCN(CC)C(=O)CNC(=O)Cc1ccc(Cl)cc1,inactive

row,Compound,outcome
1,CCCCc1ccc2[nH]cc(CCN)c2c1,inactive
2,S=C1SCN(Cc2cccnc2)CN1Cc1cccnc1,inactive
3,Cc1nc2nc(COc3ccccc3)nn2c(C)c1Cl,inactive
4,Cc1cc2oc(C(=O)NCc3ccncc3)c(C)c2cc1C,inactive
5,O=C(Nc1ccc(Nc2ccncc2)cc1)c1ccc([N+](=O)[O-])cc1,inactive
6,CC(=O)Nc1cccc(NS(=O)(=O)Cc2ccc(Cl)cc2)c1,inactive
7,O=C(Nc1ccc(N2CCOCC2)c(Cl)c1)c1ccccc1F,inactive
8,COc1ccc2c(c1)CC1(CN2C)C(=O)NC(=O)N(CCc2ccccc2)C1=O (stereo not drawn),inactive
9,Cc1ccc(C(=O)O)cc1N=Cc1cc(Br)cc(Br)c1O,inactive
10,Nc1ccc(S(=O)(=O)c2ccc(N)cc2)cc1,inactive
11,Nc1nonc1-n1nnc(C(=O)N/N=C/c2ccccc2O)c1CN1CCCC1,inactive
12,O=C(N/N=C/c1cccnc1)c1cccc(Cl)c1,inactive
13,Nc1cc(=O)[nH]c(=S)n1-c1cccc(C(F)(F)F)c1,inactive
14,O=C1c2[nH]nc(-c3ccccc3O)c2C(c2ccc(F)cc2)N1CC1CCCO1 (stereo not drawn),inactive
15,C=CCNC(=O)NC(=O)COC(=O)/C(C#N)=C/c1ccc(OC)cc1,inactive
16,N#CCCn1ncc2ccccc21,inactive
17,Cc1c(C)c2ccc(OC(C)C(=O)N[C@@H](Cc3c[nH]c4ccccc34)C(=O)O)c(C)c2oc1=O (stereo partly drawn),inactive
18,COc1ccc(/C=N/NC(=O)c2cccnc2)cc1,inactive
19,Cc1ccc(N=Cc2cc(Br)cc(Cl)c2O)cc1,inactive
20,CCN(CC)Cc1c(C(=O)N/N=C/c2cccc3ccccc23)nnn1-c1nonc1N,inactive
21,Cc1cc(C(=O)Cn2cncn2)c(C)n1CCc1ccc(F)cc1,inactive
22,O=C(CCN1CCOCC1)Nc1ccccc1,inactive
23,COc1ccc(Cl)cc1NC(=O)CCN1CCOCC1,inactive

row,Compound,outcome
1,CCCNC(=O)COc1ncnc2sc(C)c(C)c12,inactive
2,Cc1cc(C)cc(N(C(=O)CNC(=O)c2cccs2)C(C(=O)NC2CCCC2)c2cccnc2)c1 (stereo not drawn),inactive
3,Cc1c(C2(O)C(=O)Nc3ccc(F)cc32)c(=O)n(-c2ccccc2)n1C (stereo not drawn),inactive
4,C=CCOC(=O)C1=C(C)NC2(O)c3ccccc3C(=O)C12O (stereo not drawn),inactive
5,N#C/C(=C\c1ccc(O)c(O)c1)C(=O)NCc1ccccc1,inactive
6,CC1CCN(CCCCOc2ccc(Cl)cc2)CC1,inactive
7,Cn1c(CN2CCCC2)nc2cc(NC(=O)COc3ccc(Cl)cc3)ccc21,inactive
8,Cc1c(C)n(C)c2ccc(C(=O)NCCCN3CCCC3)cc12,inactive
9,CCc1nn(CCCN2CCN(c3cccc(Cl)c3)CC2)c(=O)n1CCOc1ccccc1,inactive
10,Cc1ccc(-c2nnc3sc(-c4ccncc4)nn23)cc1,inactive
11,COc1ccc(C2C(C(=O)N3CCC4(CC3)OCCO4)CC(=O)N2c2ccc(OC)cc2)cc1 (stereo not drawn),inactive
12,O=C(c1ccc2c(c1)[nH]c(=S)n1c3ccccc3nc21)N1CCN(c2cccc(Cl)c2)CC1,inactive
13,COc1cc(NS(=O)(=O)c2ccc(NC(=S)Nc3ccccc3)cc2)nc(OC)n1,inactive
14,O=S(=O)(Nc1ncccn1)c1ccc(NC(=S)Nc2ccccc2Cl)cc1,inactive
15,CCNC(=S)Nc1cccc(S(=O)(=O)Nc2ccccc2OC)c1,inactive
16,COC(=O)Cc1ccc(NC(=S)NCc2ccc(Cl)cc2)cc1,inactive
17,Cc1ccc(C)c(SCC(=O)Nc2ccc(S(=O)(=O)Nc3ncccn3)cc2)c1,inactive
18,NC(N)=NC(N)=Nc1cccc2ccccc12,inactive
19,CCNC(=O)c1ccc(C2SCC(=O)N2CCc2ccccc2)cc1 (stereo not drawn),inactive
20,COc1cccc(NC(=O)COC(=O)Cc2ccccc2[N+](=O)[O-])c1,inactive
21,COc1ccc(NC(=O)CN(C)S(=O)(=O)c2ccc(Cl)cc2)cc1Cl,inactive
22,Oc1ccccc1N=Cc1c(O)ccc2oc3c(c12)CCCC3,inactive
23,CC(=O)NCc1ccc(C(=O)CSc2nnc(-c3ccncc3)n2Cc2ccccc2)o1,inactive

row,Compound,outcome
1,Cc1[nH]c2ccccc2c1/C=N/Nc1nc2ccccc2[nH]1,inactive
2,O=C(CN(CCc1ccccc1)C(=O)CNS(=O)(=O)c1ccc(F)cc1)NCC1CCCO1 (stereo not drawn),inactive
3,COc1ccc(/C=N/NC(=O)c2ccc3c(c2)OCO3)cc1,inactive
4,OCn1ncn(-c2ccccc2)c1=S,inactive
5,CCN(CC)/C(N)=N/c1nc(C)cc(C)n1,inactive
6,c1ccc(-c2nnc(-c3c[nH]c4ccccc34)nc2-c2ccccc2)cc1,inactive
7,COC(=O)c1ccc(S(=O)(=O)N2CCC(c3nc4ccccc4o3)CC2)cc1,inactive
8,Cc1cc(N2CCN(C3CCCCC3)CC2)nc2cccc(O)c12,inactive
9,O=C(CN1C2=NCCCN2c2ccccc21)c1ccc2c(c1)OCO2,inactive
10,O=C(CN1C2=NCCCN2c2ccccc21)c1ccc([N+](=O)[O-])cc1,inactive
11,CC(C)N=C1NN=C(c2ccc(F)cc2)CS1,inactive
12,Cc1cccn2c(=O)c3cc(C(=O)NCC4CCCO4)c(=N)n(C4CCCC4)c3nc12 (stereo not drawn),inactive
13,COc1ccc(Cn2c(=N)c(C(=O)NCC3CCCO3)cc3c(=O)n4ccccc4nc32)cc1 (stereo not drawn),inactive
14,COc1ccccc1Nc1nc(NCC2CCCO2)c2ccccc2n1 (stereo not drawn),inactive
15,COc1ccc(Nc2nc(NCC3CCCO3)c3ccccc3n2)c(OC)c1 (stereo not drawn),inactive
16,Cn1cc(S(=O)(=O)NCC2CCCO2)c(=O)n(C)c1=O (stereo not drawn),inactive
17,COc1ccc(Nc2nnc(SCC3CCCO3)s2)cc1 (stereo not drawn),inactive
18,COc1ccc(CCn2c(=N)c(C(=O)NCC3CCCO3)cc3c(=O)n4ccccc4nc32)cc1 (stereo not drawn),inactive
19,CCN(CC)S(=O)(=O)c1cc(NC(=O)C2Cc3ccccc3C(=O)O2)ccc1C (stereo not drawn),inactive
20,O=C1c2ccc3c4c(ccc(c24)C(=O)N1c1cccc(O)c1)C(=O)N(c1cccc(O)c1)C3=O,inactive
21,O=C1CSC(=S)N1c1cccnc1,inactive
22,Cc1cccc(N2C(=O)CS/C2=N\NC(=O)c2ccc(Br)cc2)c1C,inactive
23,Cc1c(C(=O)O)sc(=S)n1-c1ccc(Cl)cc1,inactive

row,Compound,outcome
1,Cc1nn(C)c(C)c1NC(=O)c1ccc(S(=O)(=O)N(C)C)cc1,inactive
2,COc1ccc(CCNC(=O)Cn2c(=O)n(CC3CCCO3)c(=O)c3ccccc32)cc1OC (stereo not drawn),inactive
3,O=C(Nc1ccc(F)cc1)c1ccc2snnc2c1,inactive
4,O=C(CSCc1ccccc1)Nc1cccc(C(=O)Nc2ccc(C(=O)O)cc2)c1,inactive
5,CC(C)[C@@H](C(=O)NC1CCCC1)N1C(=O)N2CCc3c([nH]c4ccccc34)[C@@]2(C)C1=O,inactive
6,[O-][n+]1onc2c1CCc1[nH]c(-c3ccccc3)nc1-2,inactive
7,COc1ccc(C(=O)Oc2ccc(/C=N/O)cc2)cc1,inactive
8,COc1ccc(NC(=O)C(Cc2ccccc2)n2cccc2)cc1 (stereo not drawn),inactive
9,COc1cc(/C=C/C(=O)O)cc2c1OCCO2,inactive
10,CC(=O)c1cc(O)c2ccccc2c1O,inactive
11,O=C(Cn1c(=O)oc2cc(S(=O)(=O)N3CCCC3)ccc21)N1CCN(c2ccccc2F)CC1,inactive
12,CCOC(=O)N1CCN(C(=S)NC(=O)c2ccc(Br)cc2)CC1,inactive
13,CN1CCCN(S(=O)(=O)c2ccc3c(c2)OCCO3)CC1,inactive
14,CCN1CCN(C(=O)Nc2ccc(Cc3ccc(NC(=O)N4CCN(CC)CC4)cc3)cc2)CC1,inactive
15,O=C(Nc1ccc(Cl)cc1)N1CCCN(Cc2ccccc2F)C1,inactive
16,Cc1oc2c(O)c(O)ccc2c(=O)c1-c1ccccc1,inactive
17,CCCNC(=O)C1CCN(c2ccc(S(=O)(=O)N3CCOCC3)cc2Cl)CC1,inactive
18,CCN(CC)S(=O)(=O)c1ccc(N2CCOCC2)c(C(=O)O)c1,inactive
19,CCCC(=O)N1CCN(c2ccc(NC(=S)NC(=O)c3cccc(C)c3)cc2)CC1,inactive
20,CCOc1ccc2nc(NC(=O)C3=NNC(=O)CC3)sc2c1,inactive
21,Cc1ccccc1Oc1ccc(Oc2ccccc2C)nn1,inactive
